# In the library only some 19% were active in any assay of this set; here they are far more common.
# TDP1 cell CPT: qHTS for Inhibitors of human tyrosyl-DNA phosphodiesterase 1 (TDP1): qHTS in cells in presence of CPT | chicken DT40 Tdp1-/-;hTDP1 cells + 20 nM CPT, ATP luminescence, 48 h | Potency, µM (series often up to 46.2 µM), without a hit: at the highest dose activity change, negative = growth inhibition, actives largely listed as inhibitors | hit rate 12% among 420,000 | AID 686979, 2013; further: potency means the concentration at half of the fitted maximal effect; nearly all actives have a fitted effect of over 55% in size
#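 Cell growth measured by CellTiter-Glo luminescence after a minimum 48 h, 37 C compound exposure with 20 nM CPT in Tdp1-knockout DT40 cells stably expressing hTDP1, seeded 400/well; qHTS titration format.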
# ELG1 repair inh: qHTS screen for small molecules that inhibit ELG1-dependent DNA repair in human embryonic kidney (HEK293T) cells expressing luciferase-tagged ELG1; HEK293T ELG1-luciferase reporter, luminescence, 16 h; DNA damage induced by 5-fluorouridine; Potency, µM (top dose mostly 46.1 µM), for the others: at the top dose activity change, negative = inhibition, usual class: inhibitors; hit rate 2.3% among 330,000; further: potency means the concentration at half of the fitted maximal effect; nearly all actives have a fitted effect of over 55% in size
#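 5-Fluorouridine DNA damage + compound/DMSO, 2,000 cells/well, 16 h, 37 °C/5% CO2. ONE-Glo, 30 min RT, luminescence. Readout = decrease in reporter signal.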
# HT1080 IDH1KD tx: qHTS for induction of synthetic lethality in tumor cells producing 2HG: qHTS for the HT-1080-IDH1KD cell line; HT-1080 IDH1 knockdown viability, ATP luminescence, 48 h; Potency, µM (highest dose often 46.1 µM), inactives show at the top dose activity, negative = toxicity, usual class: cytotoxic; hit rate 2% among 360,000;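 further: potency means the concentration at half of the fitted maximal effect; 0% = DMSO wells and -100% = cell-free medium wells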
#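 After a 2 h attachment period, IDH1KD HT-1080 cells took pin-transferred compound for 48 h at 37 °C; ATP-based luminescence after 10 min room-temperature reagent incubation reported viability.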
# DT40 TDP1 no CPT: qHTS for Inhibitors of human tyrosyl-DNA phosphodiesterase 1 (TDP1): qHTS in cells in absence of CPT; hit rate 15% among 420,000; Potency, µM (top dose mostly 46.2 µM), without a hit: top-dose activity change, negative = growth inhibition, actives largely listed as inhibitors; DT40 Tdp1-/- hTDP1 cells, no CPT, ATP luminescence, 48 h; AID 686978, 2013; further: potency means the concentration at half of the fitted maximal effect; nearly all actives have a fitted effect of over 55% in size
#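 Compound effects on proliferation are scored in DT40 Tdp1-/-;hTDP1 cells in the absence of CPT. ATP levels (CellTiter-Glo luminescence) are recorded after a ≥48 hr, 37 °C incubation.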
# IL-1B inflam inh: qHTS for Inhibitors of Inflammasome Signaling: IL-1-beta AlphaLISA Primary Screen; THP-1 LPS/ATP IL-1B secretion, AlphaLISA, 16 h; active compounds read low; activity change, % at 57.5 µM; hit rate 4.7% among 360,000; in the data active means activity change below about -50%; inconclusive means mostly about -30% to -49%
#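 Secreted IL-1B measured by AlphaLISA bead assay after 16 h compound exposure of THP-1 cells; compounds (final up to 57.5 uM) added 1 h before LPS (250 ng/mL) and ATP (1.25 mM) stimulation; lower signal means less secretion.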
# HT1080NT lethal: qHTS for induction of synthetic lethality in tumor cells producing 2HG: qHTS for the HT-1080-NT fibrosarcoma cell line; hit rate 1.6% among 360,000; Potency, µM (series often up to 46.1 µM), without a hit: at the highest dose activity, negative = less viability, most hits filed as cytotoxic; HT-1080-NT fibrosarcoma viability, CellTiter-Glo ATP luminescence, 48 h;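 further: NT is the 2HG producing partner of a matched IDH1 knockdown line; potency means the concentration at half of the fitted maximal effect; 0% = DMSO-treated cells and -100% = media-only wells without cells; nearly all actives have a fitted effect of over 55% in size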
#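 750 cells/well, RPMI + 5% FBS; 2 h settle, compound pin-transfer, 48 h at 37 degrees C. CellTiter-Glo 10 min RT, luminescence. Normalized to DMSO and media-only wells.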
# Starred values were filed as active, the others as inactive; ? = inconclusive; nt = not tested or not shown. Unless noted, the call rests on the fitted dose curve; in most records, active means well fitted curve in the direction sought with a large enough effect; inconclusive means small, poorly fitted or top-dose-only effect, or another doubt; inactive means no such curve, though single readings can be large; an effect the other way counts as inactive or inconclusive. Unless noted, on the % scale 0 is the no-effect control and ±100 the full control effect.
SMILES,TDP1 cell CPT,ELG1 repair inh,HT1080 IDH1KD tx,DT40 TDP1 no CPT,IL-1B inflam inh,HT1080NT lethal
Cc1cc(N2CCN(C)CC2)nc2ccc(NC(=O)Nc3ccccc3Br)cc12,21µM*,nt,nt,15µM*,nt,nt
Cc1ccccc1NC(=O)c1c2c(nc3ccccc13)C(=O)N(C1CCCCC1)C2,?,nt,nt,21µM*,nt,nt
Cc1ccc(C(=O)CC2(O)C(=O)N(CCc3ccccc3)c3ccc(Br)cc32)o1 (stereo not given),?,-20%,-18%,16µM*,-19,-13%
Cc1c(C(=O)NCc2cccnc2)oc2ccc(S(=O)(=O)N3CCC4(CC3)OCCO4)cc12,?,23µM*,-6%,-27%,-12,5%
C=CCc1c(C)nc2c(OC)cccc2c1Cl,?,?,-2%,?,16,-6%
Cc1ccc2c(c1)C(C)(c1ccccc1)CC(C)(C)N2C(=O)c1ccc(F)cc1 (stereo not given),?,nt,nt,13µM*,nt,nt
Oc1cccc(C=Nc2cccc3ccccc23)c1O,?,-13%,23µM*,?,-59*,18µM*
Cc1ccc(C(=O)Nc2cccc(S(=O)(=O)N(C)c3ccccc3)c2)o1,?,?,10%,?,-8,2%
CCCOc1ccc(C(=O)Nc2cc3nn(-c4ccc(CC)cc4)nc3cc2C)cc1,0%,nt,nt,-23%,nt,nt
CCOc1ccc(N(C)S(=O)(=O)c2ccc3[nH]cc(C(=O)NCCCOC)c(=O)c3c2)cc1,23µM*,-18%,0%,21µM*,10,2%
N#Cc1ccc(-c2nc3ccc(Cl)cn3c2Cc2ccccc2)cc1,21µM*,nt,-12%,?,-14,-7%
COc1cc(NC(=O)c2ccc(-c3c(C)noc3C)c3ccoc23)cc(OC)c1OC,13µM*,nt,?,8.2µM*,-14,-27%
COc1ccc(NC(=O)CSc2nnc3scc(-c4ccc(Cl)cc4)n23)cc1,-20%,nt,nt,-29%,nt,nt
O=C(/C=C/c1ccccc1)N1CCN(CCN2C(=O)c3cccc4cccc(c34)C2=O)CC1,7.3µM*,10µM*,6%,7.3µM*,-25,-4%
COc1cc(CNC(C)C)c(Br)cc1OC1CCCC1,4%,-13%,-12%,-22%,-3,-1%
Cc1ccc(Cc2c(-c3ccc(C#N)cc3)nc3ccc(Cl)cn23)cc1,-24%,nt,4%,?,-10,15%
COc1ccccc1Cn1ccn(CC(=O)Nc2c(C)cc(C)cc2C)c(=O)c1=O,-2%,nt,nt,-10%,nt,nt
COc1cccc(/C=N/Nc2nc(Nc3ccc([N+](=O)[O-])cc3)nc(N3CCCC3)n2)c1O,8.2µM*,6.5µM*,3.3µM*,5.8µM*,91,9.2µM*
COc1cc(Cl)c(C)cc1NC(=O)CSC,-2%,1%,2%,4%,1,14%
c1ccc(-c2ccc3c(c2)c2c4n3CCN=C4CCC2)cc1,23µM*,-11%,?,?,?,?
O=C(Cc1cccc(NC(=O)C2CCCN(C(=O)CCc3ccccc3)C2)c1)Nc1cccc(C(=O)N2CCCCC2)c1 (stereo not given),16µM*,nt,0%,21µM*,-21,-3%
COC1OC(O)C(NC(=O)C(F)(F)F)CC1O (stereo not given),-10%,nt,4%,2%,-2,10%
